# Measurements reported in PubChem BioAssay (EPA / NIEHS).
# Results filed as inconclusive are left out. Calls of active or inactive are those of the source. Rule for the calls: active = hit-call score of the fitted dose curve at least 0.9, where 1 is the maximum; inconclusive = response in the unintended direction; inactive = score below 0.9.
# Target: sheep Cyclooxygenase-1 (Cox1), PTGS1 (gene 443551) (UniProt P05979)
# Experiment: NVS_ENZ_oCOX1: NovaScreen (NVS) Enzymatic Assay for sheep Cyclooxygenase-1 (Cox1) (AID 2283239);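 note: actives reduce cyclooxygenase activity so potencies are for inhibitors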
# Method in brief: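 Ovine seminal vesicle extract; absorbance (colorimetric) enzyme read-out at 0.66 h post-dose. Primary: single conc 25 uM, duplicate. Follow-up: concentration series on actives. Activity = signal loss vs DMSO baseline.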
# Chain of sheep Cyclooxygenase-1 (Cox1), PTGS1 (gene 443551) (P05979 whole entry, looked up): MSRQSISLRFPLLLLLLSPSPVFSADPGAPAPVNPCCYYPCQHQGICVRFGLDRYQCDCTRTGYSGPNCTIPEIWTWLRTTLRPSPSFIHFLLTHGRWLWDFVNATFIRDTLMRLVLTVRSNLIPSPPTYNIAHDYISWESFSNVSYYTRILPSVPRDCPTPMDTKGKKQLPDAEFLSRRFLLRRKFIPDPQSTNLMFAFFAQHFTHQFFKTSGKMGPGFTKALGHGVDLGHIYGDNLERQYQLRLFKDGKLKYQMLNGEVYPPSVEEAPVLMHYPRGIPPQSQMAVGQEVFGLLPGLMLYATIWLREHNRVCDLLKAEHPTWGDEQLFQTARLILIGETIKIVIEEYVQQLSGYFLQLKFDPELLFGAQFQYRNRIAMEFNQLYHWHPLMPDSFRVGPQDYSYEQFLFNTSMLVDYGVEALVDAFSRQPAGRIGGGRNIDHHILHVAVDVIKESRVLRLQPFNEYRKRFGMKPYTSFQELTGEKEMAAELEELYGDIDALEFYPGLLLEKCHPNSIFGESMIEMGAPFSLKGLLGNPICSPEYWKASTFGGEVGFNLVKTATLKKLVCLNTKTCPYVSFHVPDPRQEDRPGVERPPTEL
SMILES,outcome,AC50
CC(=O)S[C@H](C(=O)N[C@H]1Cc2ccccc2[C@H]2CCC[C@@H](C(=O)O)N2C1=O)C(C)C,inactive,–
NC(=Nc1ccccc1)Nc1ccccc1,inactive,–
Nc1nc(=S)c2[nH]cnc2[nH]1,–,2.25 µM (active)
CCN(CC)CCOc1ccc(C(=C(Cl)c2ccccc2)c2ccccc2)cc1,–,4.39 µM (active)
Oc1ccc(O)cc1,inactive,–
COc1ccc(OC(F)(F)F)cc1CN[C@H]1CCCN[C@H]1c1ccccc1,–,11.6 µM (active)
C#CC(O)C(CC)CCCC (stereo unspecified),inactive,–
Cn1cnc2c1c(=O)[nH]c(=O)n2C,inactive,–
CSc1ccc(Oc2ccc(S(N)(=O)=O)cc2CN(C)C)cc1C,inactive,–
O=C1c2c(O)cccc2Cc2cccc(O)c21,–,3.2 µM (active)
O=[Si]=O,inactive,–
S=c1[nH]c2ccccc2s1,–,8.91 µM (active)
COC(=O)[C@H]1[C@H]2C[C@@H]3c4[nH]c5cc(OC)ccc5c4CCN3C[C@H]2C[C@@H](OC(=O)c2cc(OC)c(OC)c(OC)c2)[C@@H]1OC,–,19.5 µM (active)

# System: bovine Angiotensin II Receptor Type 2 (AT2), gene 407157
# Experiment: NVS_GPCR_bAT2: NovaScreen (NVS) G Protein-Coupled Receptor Assay for bovine Angiotensin II Receptor Type 2 (AT2) (AID 2283240)
# Method in brief: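 Radioligand displacement on bovine cerebellar membranes, 1 hour incubation, filter-based scintillation counting; loss of signal vs DMSO. Duplicate single-point screen at 25 uM, then concentration-response to 50 uM maximum.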
SMILES,AC50,outcome
O=C(NS(=O)(=O)/C=C/c1cccs1)c1ccc(F)cc1Br,14.5 µM (active),–
CCCCc1nc2cccnc2n1Cc1ccc(-c2ccccc2-c2nnn[nH]2)cc1,–,inactive
CCc1cc(C2=C(C(=O)O)N(c3ccccc3C(F)(F)F)S(=O)(=O)c3ccccc32)cc2c1OCO2,25 µM (active),–
